Assay results taken from PubChem BioAssay AID588719 (Southern Research Specialized Biocontainment Screening …, 2011).
The whole screen tested about 1,500 compounds, of which about 920 (61%) were called active. How the calls were made is not given here. The set was probably picked from earlier hits. The list shows a part of the results. Measured potencies and affinities stand elsewhere.

test: Vero 76 cell cytotoxicity, dose response, cytotoxicity control for VEEV inhibitor project (AID 588719); details: Vero 76 cells viability, cytotoxicity counter-screen; series mostly up to 25 µM; viability: at the top concentration

Question: For `OCC1(CCOc2ccccc2)CCN(Cc2nc3ccc(F)cc3[nH]2)CC1`, which “viability” value is on record?
Answer: 82.4% (inactive)

Question: Which “viability” value does the source give for `COc1ccc(S(=O)(=O)N2CCC(C(=O)N[C@@H](C)C(=O)NCc3ccc(F)cc3)CC2)cc1` here?
Answer: 88.8% (inactive)

Question: With `CCCN1C(=O)c2ccccc2NC1c1ccc(OC)cc1O` (stereo not drawn) as the molecule, how does the “viability” value read?
Answer: 79.5% (inactive)

Question: For `COc1ccc(C(=O)/C=C/C(=O)N(CC(=O)NC2CCCCC2)Cc2ccccc2OC)c(O)c1`, which “viability” value is on record?
Answer: 93.6% (inactive)

Question: With `CCN1CCN(Cc2nc3ccc([N+](=O)[O-])cc3c(=O)n2-c2ccccc2F)CC1` as the molecule, how does the “viability” value read?
Answer: 79.8% (inactive)

Question: With `Cc1onc(C(=O)Nc2cccc(C(F)(F)F)c2)c1[N+](=O)[O-]` as the molecule, how does the “viability” value read?
Answer: 76.4% (inactive)

Question: Which “viability” value does the source give for `CC1(NS(=O)(=O)c2ccc(Cl)s2)CCS(=O)(=O)C1` (stereo not drawn) here?
Answer: 92.2% (inactive)

Question: For `C/C(=N/OCO/N=C(\C)c1ccccc1)c1ccccc1`, which “viability” value is on record?
Answer: 85.1% (inactive)

Question: Which “viability” value does the source give for `O=S(=O)(Nc1nc2ccccc2nc1NCc1ccco1)c1ccc(F)cc1` here?
Answer: 96% (inactive)

Question: For `CCC1CCCCN1S(=O)(=O)c1ccc(NC(=O)c2nc(S(C)(=O)=O)ncc2Cl)cc1` (stereo not drawn), which “viability” value is on record?
Answer: 95.8% (inactive)

Question: Which “viability” value does the source give for `O=S(=O)(c1ccc(Cl)cc1)N1CCN(C(=S)Nc2ccccc2F)CC1` here?
Answer: 87.5% (inactive)

Question: Which “viability” value does the source give for `C[C@@H](NC(=O)c1nc[nH]c1C(=O)N1CCN(C(=O)OC(C)(C)C)CC1)c1ccccc1` here?
Answer: 92.1% (inactive)

Question: For `CC(C)(C)OC(=O)[C@H](Cc1ccccc1)NC(=O)c1nc[nH]c1C(=O)N1CCN(C(=O)OC(C)(C)C)CC1`, which “viability” value is on record?
Answer: 73.2% (inactive)

Question: With `CCn1c2ccccc2c2cc(NC(=O)c3ccc(=O)oc3)ccc21` as the molecule, how does the “viability” value read?
Answer: 88.2% (inactive)

Question: For `CN(C)CCOCCOc1ccc(Cl)cc1C(C)(C)C`, which “viability” value is on record?
Answer: 77% (inactive)

Question: For `O=c1cc(-c2ccccc2)nc(/C=C/c2ccccc2)[nH]1`, which “viability” value is on record?
Answer: 92.5% (inactive)

Question: For `Cc1nonc1OC(C)CNCCNc1ccc([N+](=O)[O-])cc1` (stereo not drawn), which “viability” value is on record?
Answer: 93.8% (inactive)

Question: For `COc1ccc(-n2c(CN3CCC(C(N)=O)CC3)nc3ccc([N+](=O)[O-])cc3c2=O)c(OC)c1`, which “viability” value is on record?
Answer: 96.6% (inactive)

Question: With `CCn1cc(C(=O)O)c(=O)c2cc(F)c(N3CCN(C(=S)NC(=O)c4ccc(F)cc4)CC3)cc21` as the molecule, how does the “viability” value read?
Answer: 96.5% (inactive)

Question: With `S=c1[nH]nc(-c2ccccn2)n1/N=C/c1ccc(-c2ccccc2Br)o1` as the molecule, how does the “viability” value read?
Answer: 89.9% (inactive)

Question: Which “viability” value does the source give for `O=C(Nc1ccc(Cl)cc1C(=O)c1ccccn1)c1ccccc1` here?
Answer: 85.4% (inactive)

Question: For `O=C(O)c1cccnc1Nc1ccc(Cl)cc1`, which “viability” value is on record?
Answer: 77.5% (inactive)

Question: With `Cc1cc(C(=O)Cn2nnc3ccccc3c2=O)c(C)n1-c1ccccc1F` as the molecule, how does the “viability” value read?
Answer: 74.2% (inactive)

Question: Which “viability” value does the source give for `Cc1ccc(C)c(-n2cc(CNC(C)Cn3cncn3)c(-c3ccccc3)n2)c1` (stereo not drawn) here?
Answer: 89.9% (inactive)

Question: With `O=C(N/N=C(\CC(=O)c1cccs1)C(F)(F)F)c1ccncc1` as the molecule, how does the “viability” value read?
Answer: 75% (inactive)

Question: Which “viability” value does the source give for `CCOC(=O)c1oc2ccc(S(=O)(=O)n3nc(-c4ccc(C)cc4)cc3N)cc2c1C` here?
Answer: 75.5% (inactive)

Question: Which “viability” value does the source give for `CC(=O)Nc1ccc(S(=O)(=O)Nc2nc(C)nc3sc4c(c23)CCC4)cc1` here?
Answer: 88.4% (inactive)

Question: For `COc1ccccc1/C=C/C(=O)c1ccc(NC(C)=O)cc1`, which “viability” value is on record?
Answer: 84.5% (inactive)
